Pf growth 48h – Primary qHTS for delayed death inhibitors of the malarial parasite plastid, 48 hour incubation; P. falciparum luciferase growth in erythrocytes, 48 h; Potency, µM (top dose mostly 28.7 µM), for inactives: at the top dose activity change, negative = inhibition, usual class: inhibitors; 5.9% of 310,000 active; AID 504832, 2011; also: potency is read from the fitted curve at half-maximal effect; % is scaled to controls: 0 for no effect and ±100 for the full control effect
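Growth was read as firefly luciferase luminescence after a 48 h, 37 C, 5% CO2 exposure of compounds to reporter-bearing P. falciparum cultures (0.1% parasitemia, 2% hematocrit final) in Albumax-supplemented RPMI 1640.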
Shiga inhibitor – A qHTS for Small Molecule Inhibitors of Shiga Toxin | Vero cells, Shiga toxin protein synthesis inhibition reporter | inhibition, % at 38.7 µM | 9.2% of 290,000 active; in the data active = inhibition mostly above about 28%, no sharp cut-off; inactive = mostly below about 43%; also: 0% is about no effect
HCMV inh – qHTS Assay for inhibitors of the human cytomegalovirus (HCMV); 4.5% of 410,000 active; AID 1259415, 2018; activity change, negative = inhibition, % at 57.5 µM; HFF cells, HCMV-luciferase reporter, 72 h; stronger effect = lower value; in the data active = activity change below about -60%; inconclusive = no clear call, values can overlap the other calls; inactive = above about -39%; also: % is scaled to controls: 0 for no effect and ±100 for the full control effect
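Screen run at 2 compound doses on HFFs infected with reporter HCMV, MOI 1 PFU/cell. Luciferase activity from cell lysates at 72 h post infection gave inhibition relative to buffer-only and Salinomycin wells.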
CHX counter – Cycloheximide Counterscreen for Small Molecule Inhibitors of Shiga Toxin; cell reporter, cycloheximide protein synthesis inhibition counterscreen; 12% of 300,000 active; max response, %; in the data active = max response mostly above about 13%, no sharp cut-off; inactive = mostly below about 14%; also: read at 38.3 µM for the half of the compounds with a filed dose; 0% is about no effect
Pf growth 96h – Primary qHTS for delayed death inhibitors of the malarial parasite plastid, 96 hour incubation | P. falciparum luciferase reporter growth, 96 h | Potency, µM (doses to about 28.7 µM), inactives show at the top dose activity change, negative = inhibition, actives largely listed as inhibitors | 6.9% of 320,000 active | AID 504834, 2011; also: potency is read from the fitted curve at half-maximal effect; % is scaled to controls: 0 for no effect and ±100 for the full control effect
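Compounds incubated with erythrocytes infected by luciferase-expressing P. falciparum (2% hematocrit, 0.05% parasitemia final) for 96 hours, 37 C in 5% CO2. Growth inhibition scored as decreased luciferase luminescence.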
Active calls of the source: *; i = inactive; ? = inconclusive; / = no result shown; [ ] = another dose, or the depositor's remark. Shown are actives, neighbours in structure and some others; about 20% of the full set was active somewhere. Unless noted, calls follow the shape of the dose curve; as a rule, active = well fitted inhibition curve with a large enough effect; inconclusive = small, poorly fitted or top-dose-only effect, or another doubt; inactive = no such curve, though single readings can be large or run the other way.

SMILES	Pf growth 48h	Shiga inhibitor	HCMV inh	CHX counter	Pf growth 96h
CC(=O)c1c(C)[nH]c(C(=O)Nc2cccc(C)n2)c1C	128.1%	59.2*	136.6	30.3*	249.4%
N#Cc1c(N)nc(SCc2ccccn2)c(C#N)c1-c1cccs1	?	-11.8	-68.5*	0.8	/
O=C(Cn1cccc1)Nc1ccc(F)cc1F	7.2%	-1.2	-5.3	-2.8	?
CC(=O)Nc1ccc(S(=O)(=O)n2nc(-c3ccc(C)cc3)nc2N)cc1	-13.7%	14.5	20.2	8.3	1.65µM*
C=CCNC(=S)Nc1c(N)n(C)c(=O)n(C)c1=O	1.0%	-0.9	-1.0	0.5	0.0%
Cc1cccc(OCC(=O)Nc2ccc3c(c2)OCO3)c1C	7.9%	67.1	2.5	55.1*	2.9%
Cc1ccc(OCc2ccc(Br)cc2)c([N+](=O)[O-])n1	i	83.8*	-8.9	56.1*	473.3%
COc1cc(Nc2cc(C)nc3ncnn23)cc(OC)c1OC	9.28µM*	19.6	75.5	-4.5	?
Cc1ccc(Nc2nc(N)c([N+](=O)[O-])c(NCc3ccco3)n2)cc1	0.2%	54.6*	34.7	33.8*	11.7µM*
CCC(C)(C)n1nnnc1C(c1ccncc1)N1CCN(c2cccc(OC)c2)CC1 (centres undefined)	0.0%	-2.4	-28.0	-1.2	2.62µM*
Cc1ccc(S(=O)(=O)N2CCOCC2)cc1C(=O)Nc1ccccc1C(=O)O	/	/	-9.3	/	/
O=C(Nc1ccc(F)cc1)C1CCCO1 (centres undefined)	11.6%	-8.6	?	1.9	12.5%
CCN(CC)c1ccc(N)cc1	1.85µM*	/	/	/	?
COc1ccc(NC(=O)CCS(=O)(=O)c2ccc3c(c2)CCN3C(C)=O)cc1	5.9%	1.1	-7.5	-2.9	11.7µM*
Cc1ccc(NC(=O)c2noc3c2CCC3)cc1C	7.5%	93.3*	0.0	27.9*	?
COc1ccc(C)c2sc(=NC(=O)C(C)C)n(C)c12	/	-13.3	43.3	-3.3	9.8%
C/C(=N\NC(=O)c1ccc(Cn2cc(Br)cn2)o1)c1cccc(NC(=O)C(C)C)c1	-15.0%	8.6	-8.9	19.9*	11.7µM*
CC1=C(C(=O)OC(C)C)C(c2cccs2)C(C(=O)OC(C)C)=C(C)N1	13.1µM*	-4.7	-24.3	-0.6	?
O=C(CCc1ccccc1)Nc1ccccc1F	/	73.7*	97.1	29.8*	295.6%
N#Cc1c(NC(=O)/C=C/c2ccco2)sc2c1CCCC2	275.1%	67.1*	?	51.4*	8.8%
CCN(CC)c1nc(-c2ccccc2)nc2ccccc12	18.0%	2.4	-62.7*	-1.0	?
COc1ccccc1N1CCN(C(=O)CN2C(=O)c3ccccc3S2(=O)=O)CC1	43.9%	-4.6	-3.5	-1.2	48.7%
O=C1NCCN1C(=O)C12CC3CC(CC(C3)C1)C2	?	5.6	-14.2	-3.0	/
COc1ccccc1NC(=O)Nc1ccc2c(c1)nc(C)n2C	-45.7%	30.8	27.4	27.9*	-0.2%
CC(C)(C)c1ccc(C(CC(=O)O)NC(=O)C23CC4CC(CC(C4)C2)C3)cc1 (centres undefined)	-11.3%	-5.3	12.0	-3.1	6.9%
SMILES	Pf growth 48h	Shiga inhibitor	HCMV inh	CHX counter	Pf growth 96h
Cc1ccc(S(=O)(=O)N2CCCc3cc(NC(=O)c4ccc(C(F)(F)F)cc4)ccc32)cc1	/	/	6.8	/	/
Cc1ccc(N=C2NC(=O)C(CO)(CO)S2)cc1	11.3%	10.3	-18.3	8.8*	?
CCCn1cc(S(=O)(=O)c2ccc(OC)cc2)c(=O)c2cc(F)c(N3CCCC(C)C3)cc21 (centres undefined)	/	/	-13.0	/	/
CCOC(=O)c1c(S(=O)(=O)N2CCCC(C(=O)Nc3ccc(OCC)cc3)C2)c(C)n(C)c1C (centres undefined)	/	/	14.1	/	/
COc1ccc(CN(C)C[C@@H]2OCCCC[C@H](C)Oc3ccc(NC(=O)Cc4ccccc4)cc3C(=O)N([C@@H](C)CO)C[C@@H]2C)cc1	/	/	-11.9	/	/
COC(=O)C(=CC(=CN(C)C)C=C(C(=O)OC)C(=O)OC)C(=O)OC	2.2%	-2.3	15.8	-4.2	12.7%
O=C(CSc1nnc(-c2c[nH]c3ccccc23)o1)N1CCCCC1	28.7%	69.7*	5.3	25.8*	?
CCCCCCNCC(=O)N1CCC(Cc2ccccc2)CC1	-17.3%	-3.0	-13.1	-3.3	?
CCN1C(=O)[C@@H]2[C@@H](c3ccc(SC4CCCCC4)c(OC)c3)N3CCC[C@@]3(C(=O)OC)[C@@H]2C1=O	8.28µM*	/	-5.4	/	?
Cc1ccccc1OC1C(=O)N(Cc2ccc3c(c2)OCO3)C1c1sccc1C (centres undefined)	?	-13.9	-70.6*	-2.1	13.1µM*
COc1cccc(N(CC(=O)NCCSc2ccccn2)S(=O)(=O)c2ccccc2)c1	13.1µM*	-2.7	7.7	-2.6	5.3%
Oc1ccccc1/C=N/NC(=S)NC1CC2C=CC1C2 (centres undefined)	?	56.8*	?	35.4*	0.928µM*
Cc1cc(Nc2ccccc2Cl)n2nc(-c3ccco3)nc2n1	/	/	-72.1*	/	/
CC(C)c1ccc(N2C(=O)CC(Sc3ncccn3)C2=O)cc1 (centres undefined)	3.3%	-9.0	-8.5	0.1	2.08µM*
CCOC(=O)c1[nH]c(C)c(C(=O)Nc2ccc(Cl)cc2)c1C	26.1%	25.5	31.2	16.2	-21.7%
CC1CCN(CCCCOc2ccc(Br)cc2)CC1	-19.1%	1.8	?	-1.4	-0.8%
COc1ccc(CNC(=O)c2cnn(-c3ccc(C)cc3)c2C2CCN(C(=O)OC(C)(C)C)CC2)cc1	/	/	3.4	/	/
CCOc1ccc2nc(SC3CC(=O)N(c4ccc(C)cc4)C3=O)sc2c1 (centres undefined)	18.1%	-4.9	88.0	2.1	-10.8%
CCOC(=O)c1c(C)[nH]c(C(=O)NNC(=O)c2ccc(Br)cc2)c1C	84.4%	/	5.8	/	70.5%
CCOC(=O)N1CCN(C(=O)Nc2ccc(Cl)cc2)CC1	-18.3%	11.1	-34.5	1.8	150.6%
O=c1c2cc(N3CCOCC3)ccc2[nH]c(=S)n1CC1CCCO1 (centres undefined)	18.5%	54.3*	54.4	10.0	-0.8%
CCOC(=O)C1(C)CCN1C(=O)c1cccnc1Oc1ccccc1 (centres undefined)	/	/	20.2	/	/
COc1ccc(-n2cc(-c3ccc(OC(F)F)cc3)[n+]3c2CCCCC3)cc1	1.65µM*	-2.9	-84.9*	1.1	?
Brc1ccc(OCCN2CCOCC2)cc1	17.2%	23.0*	47.1	15.2	?
COc1cc(Cl)c(C)cc1NC(=O)c1cc2ccc3cccnc3c2[nH]1	/	/	110.4	/	/
O=C(NNc1ccccc1[N+](=O)[O-])Nc1ccc(F)cc1	32.3%	32.8*	?	13.2	72.5%
O=C(NC(=S)Nc1cccc(Cl)c1N1CCOCC1)c1cccs1	-0.6%	-7.3	-18.2	-5.1	39.2%[1.15 µM]

Compound activity deposited in PubChem BioAssay by National Center for Advancing Translational Sciences (NCATS).
